Results on 7 molecules are retold here after ChEMBL document CHEMBL1961873, “Compounds: GSK PKIS; Assays: Nanosyn kinase panel” (2012).

The target in assay [1] is T1, Serine/threonine-protein kinase D2 (Homo sapiens) (UniProt Q9BZL6).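 Also: mean value of PRKD2 inhibition, from the GSK PKIS screening panel.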
T1 sequence (whole entry): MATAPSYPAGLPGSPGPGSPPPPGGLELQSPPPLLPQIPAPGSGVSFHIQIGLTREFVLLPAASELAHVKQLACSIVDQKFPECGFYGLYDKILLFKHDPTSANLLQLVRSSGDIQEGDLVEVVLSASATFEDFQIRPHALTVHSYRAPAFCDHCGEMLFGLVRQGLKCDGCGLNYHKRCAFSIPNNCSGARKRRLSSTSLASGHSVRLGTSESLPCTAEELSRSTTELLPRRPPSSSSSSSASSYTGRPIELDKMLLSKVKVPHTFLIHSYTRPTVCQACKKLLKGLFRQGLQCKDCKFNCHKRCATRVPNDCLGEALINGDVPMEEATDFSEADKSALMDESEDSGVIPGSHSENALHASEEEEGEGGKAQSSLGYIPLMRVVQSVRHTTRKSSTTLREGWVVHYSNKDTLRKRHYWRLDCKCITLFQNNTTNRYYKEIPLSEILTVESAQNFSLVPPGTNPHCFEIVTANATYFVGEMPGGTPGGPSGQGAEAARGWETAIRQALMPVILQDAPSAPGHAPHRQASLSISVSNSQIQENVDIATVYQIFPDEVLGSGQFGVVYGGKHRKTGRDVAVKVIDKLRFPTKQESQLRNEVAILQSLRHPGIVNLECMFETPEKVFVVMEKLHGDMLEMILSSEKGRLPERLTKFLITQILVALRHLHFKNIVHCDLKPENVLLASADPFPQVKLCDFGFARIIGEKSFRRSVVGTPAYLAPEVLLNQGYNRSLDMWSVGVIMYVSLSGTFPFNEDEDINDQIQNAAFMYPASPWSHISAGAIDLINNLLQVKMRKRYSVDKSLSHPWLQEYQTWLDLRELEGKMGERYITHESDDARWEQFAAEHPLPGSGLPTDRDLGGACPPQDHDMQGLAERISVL
The conditions noted are these: at 1 µM.

Assay [2] has as its target T2, Serine/threonine-protein kinase D3 (Homo sapiens) (UniProt O94806).
T2 sequence (whole entry): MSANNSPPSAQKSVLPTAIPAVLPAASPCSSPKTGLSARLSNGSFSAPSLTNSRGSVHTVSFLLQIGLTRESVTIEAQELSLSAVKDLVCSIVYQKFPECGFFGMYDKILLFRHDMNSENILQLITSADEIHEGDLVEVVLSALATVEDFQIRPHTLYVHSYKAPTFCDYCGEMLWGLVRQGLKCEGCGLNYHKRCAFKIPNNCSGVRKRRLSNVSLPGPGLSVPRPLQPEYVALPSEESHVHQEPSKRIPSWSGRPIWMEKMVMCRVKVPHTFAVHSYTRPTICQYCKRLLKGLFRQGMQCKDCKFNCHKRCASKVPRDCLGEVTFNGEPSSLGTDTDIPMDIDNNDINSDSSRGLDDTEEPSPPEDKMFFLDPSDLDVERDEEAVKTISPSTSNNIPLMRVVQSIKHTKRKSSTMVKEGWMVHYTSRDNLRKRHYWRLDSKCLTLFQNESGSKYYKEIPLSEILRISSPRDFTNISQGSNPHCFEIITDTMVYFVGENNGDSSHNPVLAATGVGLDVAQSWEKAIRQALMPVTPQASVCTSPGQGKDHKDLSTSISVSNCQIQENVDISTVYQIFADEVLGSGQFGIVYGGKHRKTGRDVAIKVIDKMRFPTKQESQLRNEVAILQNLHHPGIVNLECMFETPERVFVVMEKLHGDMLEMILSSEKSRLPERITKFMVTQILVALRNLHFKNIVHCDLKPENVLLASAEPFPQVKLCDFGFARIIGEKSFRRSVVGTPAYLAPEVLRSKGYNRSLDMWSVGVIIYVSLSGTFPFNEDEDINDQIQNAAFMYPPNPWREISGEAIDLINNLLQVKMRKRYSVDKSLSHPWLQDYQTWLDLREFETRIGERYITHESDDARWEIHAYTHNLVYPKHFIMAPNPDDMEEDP
The following applies: at 0.1 µM.

Assay [3] concerns the target T2, Serine/threonine-protein kinase D3 (Homo sapiens). The following applies: at 1 µM.
The target in assay [4] is T3, cGMP-dependent protein kinase 1 (Homo sapiens) (UniProt Q13976).
T3 sequence (whole entry): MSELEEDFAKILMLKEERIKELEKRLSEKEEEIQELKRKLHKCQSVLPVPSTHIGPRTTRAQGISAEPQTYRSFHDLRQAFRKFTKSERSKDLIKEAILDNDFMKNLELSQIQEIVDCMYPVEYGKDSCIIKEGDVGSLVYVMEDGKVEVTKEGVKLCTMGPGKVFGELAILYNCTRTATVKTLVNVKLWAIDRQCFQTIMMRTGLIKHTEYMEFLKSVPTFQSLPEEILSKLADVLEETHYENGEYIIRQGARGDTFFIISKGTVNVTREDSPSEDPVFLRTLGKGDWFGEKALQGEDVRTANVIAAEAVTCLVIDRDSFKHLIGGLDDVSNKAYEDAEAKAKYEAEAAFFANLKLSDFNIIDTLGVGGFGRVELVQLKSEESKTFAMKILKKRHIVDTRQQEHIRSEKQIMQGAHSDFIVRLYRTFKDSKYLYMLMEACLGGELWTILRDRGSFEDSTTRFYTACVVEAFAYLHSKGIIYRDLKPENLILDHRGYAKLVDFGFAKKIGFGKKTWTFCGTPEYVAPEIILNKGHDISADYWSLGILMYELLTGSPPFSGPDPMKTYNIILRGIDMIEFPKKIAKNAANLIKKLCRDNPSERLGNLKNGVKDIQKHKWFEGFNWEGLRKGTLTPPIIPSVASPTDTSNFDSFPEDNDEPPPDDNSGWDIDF
The following applies: at 0.1 µM.

The target in assay [5] is T3, cGMP-dependent protein kinase 1 (Homo sapiens). The following applies: at 1 µM.
In assay [6] the target is T4, cGMP-dependent protein kinase 2 (Homo sapiens) (UniProt Q13237).
T4 sequence (whole entry): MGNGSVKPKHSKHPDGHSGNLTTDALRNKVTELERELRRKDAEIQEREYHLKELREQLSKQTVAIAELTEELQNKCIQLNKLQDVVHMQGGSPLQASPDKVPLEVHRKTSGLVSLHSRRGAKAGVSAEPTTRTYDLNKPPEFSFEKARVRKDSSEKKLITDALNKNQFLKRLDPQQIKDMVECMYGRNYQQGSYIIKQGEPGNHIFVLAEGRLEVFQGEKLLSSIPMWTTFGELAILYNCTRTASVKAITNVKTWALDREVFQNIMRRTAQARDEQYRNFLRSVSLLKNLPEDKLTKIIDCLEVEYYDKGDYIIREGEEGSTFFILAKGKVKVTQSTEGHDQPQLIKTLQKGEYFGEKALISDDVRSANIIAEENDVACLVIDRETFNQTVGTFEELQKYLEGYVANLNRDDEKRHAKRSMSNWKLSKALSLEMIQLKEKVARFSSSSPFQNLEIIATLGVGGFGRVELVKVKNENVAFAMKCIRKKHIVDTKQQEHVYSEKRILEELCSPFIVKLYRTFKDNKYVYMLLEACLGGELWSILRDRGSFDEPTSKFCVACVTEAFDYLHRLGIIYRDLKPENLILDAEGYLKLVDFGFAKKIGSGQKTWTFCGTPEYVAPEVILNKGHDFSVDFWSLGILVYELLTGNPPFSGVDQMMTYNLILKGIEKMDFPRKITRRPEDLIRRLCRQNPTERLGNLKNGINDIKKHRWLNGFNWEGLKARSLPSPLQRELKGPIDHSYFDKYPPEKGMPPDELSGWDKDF
The conditions noted are these: at 0.1 µM.

The target in assay [7] is T4, cGMP-dependent protein kinase 2 (Homo sapiens). The conditions noted are these: at 1 µM.
The target of assay [8] is T5, cAMP-dependent protein kinase catalytic subunit PRKX (Homo sapiens) (UniProt P51817).
T5 sequence (whole entry): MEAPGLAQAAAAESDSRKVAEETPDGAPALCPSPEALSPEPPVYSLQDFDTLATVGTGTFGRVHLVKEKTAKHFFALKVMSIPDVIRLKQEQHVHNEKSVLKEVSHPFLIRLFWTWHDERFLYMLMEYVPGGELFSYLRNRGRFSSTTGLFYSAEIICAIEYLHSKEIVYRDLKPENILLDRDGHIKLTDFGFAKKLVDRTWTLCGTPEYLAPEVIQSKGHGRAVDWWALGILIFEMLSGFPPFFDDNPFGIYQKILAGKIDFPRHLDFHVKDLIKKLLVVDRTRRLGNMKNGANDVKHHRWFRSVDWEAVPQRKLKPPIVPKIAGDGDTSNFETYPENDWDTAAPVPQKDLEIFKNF
The following applies: at 0.1 µM.

Assay [9] deals with T5, cAMP-dependent protein kinase catalytic subunit PRKX (Homo sapiens). The following applies: at 1 µM.
In assay [10] the target is Rho-associated protein kinase 1 (Homo sapiens) (UniProt Q13464). The following applies: at 0.1 µM.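 Also: values are mean percent inhibition of ROCK1.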
Rho-associated protein kinase 1 (Homo sapiens), sequence (Q13464 2-1354 limits assumed): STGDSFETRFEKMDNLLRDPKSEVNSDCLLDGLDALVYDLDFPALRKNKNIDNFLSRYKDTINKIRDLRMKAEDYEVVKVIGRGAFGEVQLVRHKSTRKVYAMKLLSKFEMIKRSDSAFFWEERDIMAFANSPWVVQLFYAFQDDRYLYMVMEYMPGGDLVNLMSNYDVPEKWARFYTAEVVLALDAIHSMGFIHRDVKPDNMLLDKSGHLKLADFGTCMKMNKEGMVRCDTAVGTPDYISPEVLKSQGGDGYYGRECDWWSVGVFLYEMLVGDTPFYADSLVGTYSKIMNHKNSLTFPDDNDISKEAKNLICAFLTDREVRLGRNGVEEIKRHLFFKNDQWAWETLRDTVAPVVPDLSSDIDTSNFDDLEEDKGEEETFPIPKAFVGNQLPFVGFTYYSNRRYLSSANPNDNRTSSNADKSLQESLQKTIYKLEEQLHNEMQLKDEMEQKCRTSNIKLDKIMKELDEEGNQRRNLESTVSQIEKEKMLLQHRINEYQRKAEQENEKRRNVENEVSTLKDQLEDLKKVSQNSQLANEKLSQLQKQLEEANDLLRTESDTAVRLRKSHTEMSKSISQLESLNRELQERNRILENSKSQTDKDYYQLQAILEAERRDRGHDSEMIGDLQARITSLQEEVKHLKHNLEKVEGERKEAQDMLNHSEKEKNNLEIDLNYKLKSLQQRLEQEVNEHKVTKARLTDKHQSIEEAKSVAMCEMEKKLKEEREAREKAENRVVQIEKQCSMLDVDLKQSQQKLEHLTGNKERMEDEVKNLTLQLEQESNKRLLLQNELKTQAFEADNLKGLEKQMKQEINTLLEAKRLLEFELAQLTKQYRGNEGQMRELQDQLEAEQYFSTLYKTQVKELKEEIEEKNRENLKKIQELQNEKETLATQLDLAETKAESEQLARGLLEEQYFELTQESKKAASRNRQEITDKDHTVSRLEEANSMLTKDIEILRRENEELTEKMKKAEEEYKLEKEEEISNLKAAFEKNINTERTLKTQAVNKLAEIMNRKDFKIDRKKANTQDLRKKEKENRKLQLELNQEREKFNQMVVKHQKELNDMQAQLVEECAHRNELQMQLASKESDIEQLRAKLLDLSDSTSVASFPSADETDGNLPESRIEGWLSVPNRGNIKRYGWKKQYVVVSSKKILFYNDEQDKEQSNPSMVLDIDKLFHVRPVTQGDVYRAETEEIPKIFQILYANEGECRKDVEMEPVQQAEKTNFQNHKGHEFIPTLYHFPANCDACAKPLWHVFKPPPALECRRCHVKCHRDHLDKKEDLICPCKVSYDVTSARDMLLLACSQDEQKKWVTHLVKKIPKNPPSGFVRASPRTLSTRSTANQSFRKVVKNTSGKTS

With `FC(F)(F)CNc1nccc(-c2cnn3ncccc23)n1`, the inhibition (commonly the change of the read-out against control, counted positive when it falls) in assay [1] is 2.13%; in [2], 2.29%; in [3], 3.81%; in assay [4], 1.02%; in assay [5], 1.12%; in assay [6], 2.48%. For the same molecule, the inhibition is 2.8% in assay [7], 1.1% in [8], 0.78% in [9] and -0.46% in assay [10].
Turning to `Cc1ccc(-c2cc3c(NC(=O)C4CC4)ncnc3o2)cc1`, the inhibition in assay [1] stood at 6.17%; in [2], 5.27%; in assay [3], 7.32%; in assay [4] it was 3.82%; in assay [5] it was 5.54%; in assay [6] it was 1.95%. For the same molecule, the inhibition in [7] is 4.28%; in [8], 1.05%; in assay [9] it was 0.33%; in [10], 1.09%.
With `CC1(C)CC(n2cnc(-c3ccc(F)cc3)c2-c2ccnc(N)n2)CC(C)(C)N1`, the inhibition in assay [1] was determined as 3.58%; in assay [2] it was 1.4%; in [3] it was 3.8%; in assay [4], 0.62%; in assay [5], 2.53%; in [6] it was 1.24%. Further, the inhibition is 2.55% in [7], 0.98% in assay [8], 2.76% in [9] and 1.34% in [10].
Take `COc1c(C(N)=O)cc(-c2ccc(Cl)cc2)cc1-c1ccc(S(N)(=O)=O)cc1`: the inhibition stood at 1.99% in assay [1]; 4.57% in assay [2]; 4.42% in assay [3]; 4.35% in assay [4]; 9.49% in [5]; 3.98% in assay [6]. The inhibition in assay [7] came to 8.49%; in [8], 1.69%; in assay [9] it was 3.72%; in assay [10], 2.98%.
On to `CC1=C(C(=O)Nc2ccc3[nH]nc(C)c3c2)C(c2ccc(C(F)(F)F)cc2)CC(=O)N1` (stereo not given), for which the inhibition is 4.33% in [1]; 3.46% in assay [2]; 9.27% in assay [3]; 3.93% in [4]; 18.2% in [5]; 5.55% in assay [6]. The inhibition came to 40.2% in assay [7], 7.3% in assay [8], 47% in [9] and 67.8% in assay [10].
`Cn1c(-c2nonc2N)nc2cnccc21`: the inhibition in assay [1] came out at 10.4%; in assay [2], 2.73%; in assay [3], 8.54%; in [4] it was 3.02%; in assay [5], 15%; in assay [6] it was 6.01%. The inhibition in assay [7] was 38.7%; in assay [8], 2.45%; in [9], 6.56%; in assay [10] it was 10.8%.
Turning to `CC1=C(C(=O)Nc2ccc3[nH]ncc3c2)C(c2ccc(F)cc2)N=C(c2ccc(C(F)(F)F)nc2)N1` (stereo not given), the inhibition came out at 2.33% in assay [1]; 3.1% in assay [2]; 2.8% in assay [3]; 7.52% in assay [4]; 42.2% in assay [5]; 4.96% in [6]. Also, the inhibition in assay [7] is 31.1%; in [8], 3.93%; in [9], 23.6%; in assay [10] it was 31.3%.
